# From the supplement of paper PMC3656093
# ± gives the standard deviation of the averaged measurements. In all, about 1,900 compounds were measured (“CD40L-induced NF-kB luciferase activity, plate-corrected, relative to DMSO (0) and IKK inhibitor VII (-100) controls”: median about 0.032, lowest 2% from about -26 on). The full list was thinned out, with the lowest values kept by preference.
# Test system: BL2-NFkB-Luc
# Experiment: CD40L-induced NF-kB luciferase activity, plate-corrected, relative to DMSO (0) and IKK inhibitor VII (-100) controls (% normalized activity); higher = more NF-kB reporter activity (less inhibition)
# Settings: 9.4 µM; stimulus: tCD40L 64 ng/ml; 4.5 h
# Procedure: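 BL2 B cells with a stable NF-kB response-element luciferase reporter (BL2-NFkB-Luc), 384-well. Cells were pre-incubated with compound at 9.4 uM for 1 h at 37 C, then stimulated with 64 ng/ml trimerized CD40L for 4.5 h; luciferase was read with Steady-Glo. Signal was normalised per plate in Genedata (median DMSO neutral control = 0, median IKK inhibitor VII at 50 uM = -100) with Assay Median plate-pattern correction; duplicate plates.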
row,Structure (SMILES),CD40L-induced NF-kB luciferase activity
1,Cc1cc(C=NO)c(C)n1-c1ccc(Br)cc1,-0.84 ± 0.39
2,Cc1cc(O)c(C(C)C)cc1C1(c2cc(C(C)C)c(O)cc2C)OC(=O)c2ccccc21,-36.1 ± 2.9
3,Cc1cccc(Nc2ncccc2C(=O)O)c1C,-3.873 ± 0.016
4,CC(C)CC(=O)OC1C(N2CCOCC2)c2c(ccc(/C=C/C(=O)N3CCOCC3)c2O)OC1(C)C (centres undefined),-1.24 ± 1.2
5,C[C@]12CCC(=O)C=C1CC[C@@H]1[C@@H]2[C@@H](O)C[C@@]2(C)[C@H]1CC[C@]2(O)C(=O)CO,-24.3 ± 5.5
6,C[C@]12CCC(=O)C=C1CC[C@@H]1[C@@H]2C(=O)C[C@@]2(C)[C@H]1CC[C@]2(O)C(=O)CO,-6.47 ± 2
7,CC(C)OC(=O)c1ccc(NC(=O)c2cncc(Br)c2)cc1,4.22 ± 5
8,COc1ccc2[nH]cc(C3N4CC5(C)CN3CC(C)(C4)C5=O)c2c1 (centres undefined),2.08 ± 1.7
9,O=c1c2ccccc2nc2n1-c1ccccc1CCC2,-5.01 ± 3.7
10,CCCCCC(=O)O[C@]1(C(C)=O)CC[C@H]2[C@@H]3CCC4=CC(=O)CC[C@]4(C)[C@H]3CC[C@@]21C,-8.91 ± 0.8
11,CCC(=O)c1ccc(OCc2ccc(C(=O)OC)cc2)cc1,47.3 ± 2.2
12,COc1cc2nc(-c3ccccc3)nc(N3CCCC3)c2cc1OC,14.1 ± 1.1
13,C[C@]12CCC(=O)C=C1CC[C@@H]1[C@@H]2[C@@H](O)C[C@@]2(C)[C@H]1CC[C@]2(O)C(=O)COC(=O)CCC(=O)O,-23.2 ± 7.1
14,CC(=O)OCC(=O)[C@@]12OC3(CCCC3)O[C@@H]1C[C@H]1[C@@H]3CCC4=CC(=O)C=C[C@]4(C)[C@@]3(F)[C@@H](O)C[C@@]12C,-20.2 ± 1.1
15,O=C(/C=C/c1ccc2c(c1)OCCCO2)c1ccc2ccccc2c1O,44.2 ± 0.67
16,COc1ccc(C(=O)NCc2cccnc2)cc1,-2.51 ± 0.59
17,CCOc1cc(C=O)ccc1OCCSc1ccc(C)cc1,8.64 ± 2
18,COc1ccc(/C=C\C(=O)c2c(O)ccc3c(C)cc(=O)oc23)cc1OC,-14 ± 3.3
19,O=C(CC1SC(=O)NC1=O)Nc1ccc(Cl)cc1 (centres undefined),2.93 ± 5.1
20,C=C1C2(C(=O)Nc3ccc(SC(F)F)cc3)CCC(C2)C1(C)C (centres undefined),1.47 ± 2.7
21,CC(=O)[C@@]1(O)CC[C@H]2[C@@H]3C[C@H](C)C4=CC(=O)CC[C@]4(C)[C@H]3CC[C@@]21C,-15.7 ± 2.4
22,CCCC(=O)O[C@]1(C(=O)CCl)[C@@H](C)C[C@H]2[C@@H]3CCC4=CC(=O)C=C[C@]4(C)[C@@]3(F)C(=O)C[C@@]21C,-27.9 ± 3.7
23,C[C@@H]1C[C@H]2[C@@H]3CCC4=CC(=O)C=C[C@]4(C)[C@@]3(F)[C@@H](O)C[C@]2(C)[C@H]1C(=O)CO,-31.39 ± 0.23
24,COc1ccccc1/C=C/C(=O)OCCN1CCOCC1,2.92 ± 4.6
25,COC(=O)c1ccc(NC(=O)C23CCC(C)(C(=O)O2)C3(C)C)cc1 (centres undefined),-0.16 ± 13

row,Structure (SMILES),CD40L-induced NF-kB luciferase activity
1,CCN(CC)C1=C(Cl)C(=O)C(Cl)C12OCCO2 (centres undefined),-4.69 ± 4.8
2,O=C(O)c1cc(-c2ccc3c(c2)OCO3)nc2ccc(Br)cc12,9.08 ± 4
3,COC(=O)c1[nH]c2ccc(C)cc2c1NC(=O)CN1CCc2cc(OC)c(OC)cc2C1,-5.22 ± 6.4
4,CC(C)Oc1ccc(C2CC(=O)N(c3ccc(C(=O)O)cc3)C2=O)cc1 (centres undefined),-3.94 ± 6.9
5,C=CCN1C(=O)c2oc3ccccc3c(=O)c2C1c1ccc(O)c(OC)c1 (centres undefined),-0.791 ± 0.32
6,O=C(Cc1ccc(Br)cc1)c1ccc(O)cc1O,32.9 ± 18
7,Cn1nc(-c2ccc(Cl)cc2)nc2c(=O)n(C)c(=O)nc1-2,-95.22 ± 0.55
8,Cc1ccc2c(c1)C(CCN)C(=O)N2Cc1ccccc1 (centres undefined),1.33 ± 2
9,Cn1c(=O)[nH]c2nnc(-c3ccc(Cl)c(Cl)c3)nc2c1=O,25.5 ± 4.7
10,C[C@]12CCC(=O)C=C1[C@H](O)C[C@@H]1[C@@H]2[C@@H](O)C[C@@]2(C)[C@H]1CC[C@]2(O)C(=O)CO,-8.7 ± 4.6
11,CC(=O)O[C@H]1CC[C@H]2[C@@H]3CCc4cc(O)ccc4[C@H]3CC[C@]12C,-3.39 ± 3.8
12,O=C(O)CCSc1nc2ccccc2s1,-42.3 ± 0.52
13,CC(C)c1ccc(OCc2ccc(C(=O)O)o2)cc1,-32.6 ± 4.2
14,COc1ccc(C(=O)Nc2cccc3cccnc23)cc1OC,19.3 ± 10
15,COc1cc2cc(C(=O)O)[nH]c2c(OC)c1OC,1.43 ± 0.11
16,COc1ccc(CN(CCC(c2ccc(F)cc2)C2CCOC(C)(C)C2)C(=O)c2ccco2)cc1 (centres undefined),-4.2 ± 3.9
17,C(=C\c1ccc2ccccc2n1)/c1ccccc1,-56 ± 3.4
18,CC1(C)O[C@@H]2C[C@H]3[C@@H]4CCC5=CC(=O)C=C[C@]5(C)[C@@]4(F)[C@@H](O)C[C@]3(C)[C@]2(C(=O)CO)O1,-31.3 ± 5.1
19,CC(C)[C@H]1CN(C)CCN1Cc1cn(C)nc1-c1cccc(Cl)c1,2.03 ± 0.42
20,CCCCC(=O)O[C@]1(C(=O)CO)CC[C@H]2[C@@H]3CCC4=CC(=O)CC[C@]4(C)[C@H]3[C@@H](O)C[C@@]21C,-43.1 ± 20
21,CC(=O)OCC(=O)[C@@]1(O)[C@H](C)C[C@H]2[C@@H]3CCC4=CC(=O)C=C[C@]4(C)[C@@]3(F)[C@@H](O)C[C@@]21C,-27.6 ± 1
22,COc1cc(C(=O)NCCc2c[nH]c3ccccc23)ccc1OCc1c(C)noc1C,2.18 ± 3.7
23,COc1cc2c(cc1OC)C(=S)NC(C)(C)C2,-9.01 ± 2.9
24,O=C(O)[C@@H](O)c1ccccc1,-1.47 ± 0.027
